Data: PubChem BioAssay (NCATS)
Inconclusive results are not listed. Activity calls are given as the source filed them. Unless noted, calls come from the whole dose curve; as a rule, active = well fitted curve in the direction sought with a large enough effect; inconclusive = small, poorly fitted or top-dose-only effect, or another doubt; inactive = no such curve, though single readings can be large; an effect the other way counts as inactive or inconclusive.

Tests used:
[1] = target: Glucocorticoid receptor (Homo sapiens) (UniProt P04150); assay: GR-EFC Redistribution (AID 451; calls by dose curve; note: potency is the fitted concentration of half-maximal effect); conditions: CHO-K1 GR-EFC translocation, beta-gal luminescence, 2 h
Sequence of Glucocorticoid receptor (Homo sapiens) (P04150 whole entry, looked up, the tested form may be a part): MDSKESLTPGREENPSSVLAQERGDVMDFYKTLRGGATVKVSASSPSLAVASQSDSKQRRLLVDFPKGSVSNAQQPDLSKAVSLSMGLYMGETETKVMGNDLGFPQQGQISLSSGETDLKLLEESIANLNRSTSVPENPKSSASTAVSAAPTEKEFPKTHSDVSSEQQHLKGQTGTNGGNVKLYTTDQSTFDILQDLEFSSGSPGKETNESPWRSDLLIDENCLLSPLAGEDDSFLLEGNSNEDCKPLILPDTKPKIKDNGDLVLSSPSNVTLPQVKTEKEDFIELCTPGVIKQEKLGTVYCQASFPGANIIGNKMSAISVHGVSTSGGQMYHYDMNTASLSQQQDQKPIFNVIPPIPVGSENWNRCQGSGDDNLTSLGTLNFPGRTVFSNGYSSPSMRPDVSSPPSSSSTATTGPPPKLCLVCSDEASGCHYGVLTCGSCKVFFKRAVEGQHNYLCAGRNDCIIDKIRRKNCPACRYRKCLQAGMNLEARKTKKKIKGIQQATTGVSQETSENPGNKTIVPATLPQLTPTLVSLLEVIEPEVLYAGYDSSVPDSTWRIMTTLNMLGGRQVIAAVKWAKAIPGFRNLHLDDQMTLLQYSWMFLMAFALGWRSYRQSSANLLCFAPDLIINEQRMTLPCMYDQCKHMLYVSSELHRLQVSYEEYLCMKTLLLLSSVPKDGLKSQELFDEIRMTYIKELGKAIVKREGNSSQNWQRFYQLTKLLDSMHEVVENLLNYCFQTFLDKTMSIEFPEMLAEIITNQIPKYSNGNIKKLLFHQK
Procedure, shortened: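 Translocation of GR-ED fusion to nuclear EA restores b-gal, read by luminescence after 1 h room-temperature detection. Engineered CHO-K1 biosensor cells, 1,000/well, exposed 2 h at 37 C to titrations up to 46 uM final.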

[2] = target: Mitogen-activated protein kinase 10 (Mus musculus) (UniProt Q61831); assay: JNK3 AlphaScreen Assay (AID 530; active = well fitted curve in either direction with a large enough effect, not every such curve was filed as active;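 note: kinase came from lysate of stimulated human HepG2 cells; signal reports phosphorylation of biotinylated GST-cJun 1-79 at Ser73 with 10 µM ATP; % is set by controls: 0 for no effect and ±100 for the full control effect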); conditions: JNK3 lysate, c-Jun phosphorylation; series mostly up to 25.6 µM
Procedure, shortened: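 Kinase buffer: 20 mM Tris-HCl pH 7.6, 10 mM MgCl2, 1 mM DTT, 0.1 mM Na3VO4, 0.01% Tween-20; ATP 10 uM. Substrate biotin-GST-cJun(1-79), enzyme from activated HepG2 lysates. Detection by Ser73 phospho-antibody AlphaScreen.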

[3] = target: 3',5'-cyclic-AMP phosphodiesterase 4B (Homo sapiens) (UniProt Q07343); assay: qHTS Assay for Inhibitors of PDE-IV (AID 607; active = well fitted activation curve with a large enough effect in the main read-out, with a control signal flat, not every such curve was filed as active; note: % of control where 0% means no effect); conditions: HEK293 ACTOne CNG channel cells, membrane potential fluorescence; series mostly up to 22.9 µM
Sequence of 3',5'-cyclic-AMP phosphodiesterase 4B (Homo sapiens) (Q07343 whole entry, looked up): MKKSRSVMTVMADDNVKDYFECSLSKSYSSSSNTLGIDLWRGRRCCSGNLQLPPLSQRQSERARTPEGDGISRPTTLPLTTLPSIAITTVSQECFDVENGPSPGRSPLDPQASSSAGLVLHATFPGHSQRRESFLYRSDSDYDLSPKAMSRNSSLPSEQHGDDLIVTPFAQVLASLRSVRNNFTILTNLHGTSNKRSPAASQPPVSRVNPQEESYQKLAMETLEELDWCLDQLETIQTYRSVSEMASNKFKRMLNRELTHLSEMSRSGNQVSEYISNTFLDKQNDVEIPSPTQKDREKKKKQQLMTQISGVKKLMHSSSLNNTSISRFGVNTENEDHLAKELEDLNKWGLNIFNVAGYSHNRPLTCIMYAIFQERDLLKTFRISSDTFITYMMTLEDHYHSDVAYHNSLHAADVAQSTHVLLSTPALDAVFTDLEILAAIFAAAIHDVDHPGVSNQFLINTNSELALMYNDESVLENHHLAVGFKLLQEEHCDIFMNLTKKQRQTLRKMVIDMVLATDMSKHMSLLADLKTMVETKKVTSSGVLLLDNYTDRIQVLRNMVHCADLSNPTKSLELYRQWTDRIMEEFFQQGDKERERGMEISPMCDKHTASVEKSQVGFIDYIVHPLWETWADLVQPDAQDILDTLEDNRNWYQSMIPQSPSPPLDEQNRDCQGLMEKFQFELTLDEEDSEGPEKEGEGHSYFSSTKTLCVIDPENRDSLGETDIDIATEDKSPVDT
Procedure, shortened: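 Live HEK293 cells with a modified cyclic nucleotide-gated (CNG) channel report intracellular cAMP via membrane-potential dye fluorescence (ex 535/em 590 nm). Endogenous PDE-IV was targeted. Compounds were tested at up to 22.9 uM final; RO 20-1724 100 uM served as control.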

[4] = Cell Viability - N2a (AID 540); conditions: N2a mouse neuroblastoma cell viability; activity change, negative = cytotoxicity: at 92.2 µM (top of the series);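 note: plate controls were DMSO alone for no effect and tamoxifen control for full effect; nearly all actives have a fitted effect of over 45% in size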
Procedure, shortened: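 N2a mouse neuroblastoma, 1500 cells/well, 5 hr settle; compound 40 hr, 37 °C; CellTiter-Glo 20 min RT; luminescence; Hill-fit AC50.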

[5] = Cell Viability - NIH 3T3 (AID 541); conditions: NIH 3T3 cell viability, qHTS; activity change, negative = cytotoxicity: at 92.2 µM (top of the series);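 note: cells exposed to compound for 40 hours; plate controls were DMSO alone for no effect and tamoxifen positive control for full effect; nearly all actives have a fitted effect of over 25% in size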
Procedure, shortened: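 qHTS format; 40 hr compound exposure, 37 °C; CellTiter-Glo luminescence (cellular ATP) read-out after 20 min at RT. Decrease in ATP = cytotoxicity; AC50 from standard Hill fit.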

[6] = Cell Viability - HUV-EC-C (AID 542); conditions: HUV-EC-C endothelial cell viability, qHTS; series mostly up to 92.2 µM;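 note: cells exposed to compound for 40 hours; % is set by controls: 0 for no effect and ±100 for the full control effect; nearly all actives have a fitted effect of over 35% in size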
Procedure, shortened: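 Luminescent ATP read-out (CellTiter-Glo, 20 min room temperature) after 40 hr compound treatment of HUV-EC-C cells at 37 °C. Concentration-response data fitted with the standard Hill equation to give AC50; tamoxifen and doxorubicin served as positive controls.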

[7] = Cell Viability - H-4-II-E (AID 543); conditions: H-4-II-E rat hepatoma viability; series mostly up to 92.2 µM;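 note: cells exposed to compound for 40 hours; % is set by controls: 0 for no effect and ±100 for the full control effect; nearly all actives have a fitted effect of over 35% in size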
Procedure, shortened: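 qHTS, rat hepatoma H-4-II-E, 1500 cells/well; 40 hr compound exposure, 37 °C; CellTiter-Glo ATP luminescence after 20 min RT; AC50 by standard Hill fit.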

[8] = Cell Viability - SH-SY5Y (AID 544); conditions: SH-SY5Y neuroblastoma cell viability; viability change, negative = cytotoxic: at 92.2 µM (top of the series);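 note: cells exposed to compound for 40 hours; nearly all actives have a fitted effect of over 55% in size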
Procedure, shortened: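 SH-SY5Y, 1500 cells/well, 5 hr pre-incubation 37 °C; cpd 40 hr 37 °C; CellTiter-Glo 20 min RT; luminescence (ATP) read. qHTS concentration-response, Hill fit → AC50. Tamoxifen, doxorubicin as positive controls.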

[9] = Cell Viability - Renal Proximal Tubule (AID 545); conditions: renal proximal tubule cells viability, primary cells of rat origin; activity change, negative = cytotoxicity: at 91.7 µM (top of the series);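 note: cells exposed to compound for 40 hours; nearly all actives have a fitted effect of over 40% in size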
Procedure, shortened: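 Cytotoxicity is scored as a concentration-dependent drop in cellular ATP in primary rat renal proximal tubule cells exposed for 40 hr. AC50 derives from Hill modelling.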

[10] = Cell Viability - Mesenchymal (AID 546); conditions: mesenchymal cells viability, qHTS; activity change, negative = cytotoxicity: at 91.7 µM (top of the series);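 note: cells exposed to compound for 40 hours before reading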
Procedure, shortened: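 CellTiter-Glo luminescence (intracellular ATP, 20 min room temperature) after 40 hr compound exposure at 37 °C of 1000 glomerulus-derived human kidney mesenchymal cells/well; AC50 values obtained by fitting qHTS concentration-response data to the Hill equation.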

[11] = Cellular Toxicity (caspase-3) HepG2 (AID 654); conditions: HepG2 caspase-3 activation, luminescence; series mostly up to 92.2 µM;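 note: cells exposed to compound for 16 hours before reading; 0% = DMSO alone and 100% = caspase signal from 100 µM tamoxifen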
Procedure, shortened: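 Luminescent Caspase-Glo 3/7 readout after 16 hr compound exposure of human hepatocellular carcinoma HepG2 cells at 37 °C; qHTS concentration-response, normalized DMSO = 0%, 100 uM tamoxifen = 100%; AC50 by standard Hill equation.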

[12] = Cellular Toxicity (caspase-3) Jurkat (AID 655); conditions: Jurkat caspase-3 activation, luminescence; series mostly up to 92.2 µM;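 note: cells exposed to compound for 16 h at 37 °C before reading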
Procedure, shortened: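 Caspase 3/7 activation is scored as increased luminescence in Jurkat cells cultured with compound for 16 hours in complete medium. AC50 values come from Hill fits of qHTS concentration-response data normalized to DMSO and 100 uM tamoxifen controls.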

[13] = Cellular Toxicity (caspase-3) HUV-EC-C (AID 656); conditions: HUV-EC-C cells, caspase-3 activation (apoptosis), vehicle = 0, 100 µM tamoxifen = 100%; series mostly up to 92.2 µM
Procedure, shortened: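 Read-out: luminescence proportional to caspase 3/7 activity, measured 20 min after adding Caspase-Glo 3/7 reagent. Cells (HUV-EC-C) had received compound for 16 hr at 37°C. Increases relative to DMSO and 100 uM tamoxifen gave concentration-response AC50 values.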

[14] = Cellular Toxicity (caspase-3) SHSY5Y (AID 657); conditions: SH-SY5Y caspase-3 activation; series mostly up to 91.7 µM;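 note: cells exposed to compound for 16 hours at 37 °C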
Procedure, shortened: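 Cells plated and incubated 5 h at 37 °C, dosed over a concentration range, incubated 16 h, then given Caspase-Glo 3/7 reagent for 1 h at room temperature before luminescence reading. Staurosporine (10 uM) defined full stimulation.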

[15] = Cellular Toxicity (caspase-3) BJ (AID 658); conditions: BJ fibroblasts, luminescence, normalized: DMSO 0%, staurosporine 100%; series mostly up to 91.7 µM;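 note: 0% = DMSO basal and 100% = 10 µM staurosporine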
Procedure, shortened: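 Caspase-Glo 3/7 luminescence, read 1 hr after reagent at room temperature, in normal BJ fibroblasts exposed 16 hours at 37 °C. AC50 values from Hill-equation concentration-response, scaled between DMSO basal and 10 uM staurosporine as 100%.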

[16] = Cellular Toxicity (caspase-3) MRC-5 (AID 659); conditions: MRC-5 cells, luminescence; Potency: caspase-3 activation; series mostly up to 91.7 µM;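 note: 0% = DMSO basal and 100% = 10 µM staurosporine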
Procedure, shortened: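 Luminescent Caspase-Glo 3/7 read-out (1 h, room temperature) after a 16 h, 37 °C compound exposure of MRC-5 lung fibroblasts at 1500 cells/well. Concentration-response AC50 from Hill equation; 0% DMSO, 100% 10 uM staurosporine.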

[17] = Cellular Toxicity (caspase-3) Mesangial (AID 660); conditions: mesangial cells, normalized: DMSO 0%, 100 µM tamoxifen 100%; series mostly up to 91.7 µM;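 note: cells exposed to compound for 16 h before the caspase read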
Procedure, shortened: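 Luminescent Caspase-Glo 3/7 readout (aminoluciferin substrate cleavage, 20 min RT) after 16 h compound exposure at 37 °C of normal human mesangial cells. Signal increase normalized between DMSO basal and 100 uM tamoxifen; Hill-equation AC50.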

[18] = Cellular Toxicity (caspase-3) SK-N-SH (AID 661); conditions: SK-N-SH caspase-3 activation, qHTS; series mostly up to 91.7 µM;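 note: 0% = DMSO basal and 100% = 10 µM staurosporine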
Procedure, shortened: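 Luminescent Caspase-Glo 3/7 read-out after 16 hr compound exposure of SK-N-SH neuroblastoma cells at 37 °C. Signal increase normalized to DMSO (basal) and 10 uM staurosporine (100%); AC50 from Hill equation fits of qHTS concentration-response data.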

[19] = Cellular Toxicity (caspase-3) H-4-II-E (AID 663); conditions: H-4-II-E rat hepatoma; Potency: caspase-3 activation; series mostly up to 92.2 µM;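 note: cells exposed to compound for 16 hr before readout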
Procedure, shortened: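 Caspase 3/7 activation measured by luminescent aminoluciferin substrate cleavage after 16 hr compound treatment of H-4-II-E cells in complete medium. Increase normalized between DMSO (basal) and 100 uM tamoxifen (100%); Hill-equation AC50 from concentration-response.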

CNCC[C@@H](Oc1ccccc1C)c1ccccc1
inactive: Potency [1] > 46 µM | outcome [2]

OC(CCN1CCCCC1)(c1ccccc1)c1ccccc1
inactive: outcome [2] | outcome [3]

Nc1ccc(C(=O)O)cc1
inactive: outcome [2] | Potency [4] | Potency [5] | Potency [6] | Potency [7] | Potency [8] | activity change, negative = cytotoxicity [9] -7.22% | activity change, negative = cytotoxicity [10] -3.72% | Potency [11] | Potency [12] | outcome [13] | Potency [14] | outcome [15] | Potency [16] | outcome [17] | Potency [18] | Potency [19]

CCN(CCCc1ccccc1)CCCc1ccccc1
inactive: outcome [2]
